# Source: the supplement of paper PMC6555819
# Tested on: VDR:RXRa (NR concentration 270 nM, RXRa partner concentration 90 nM)
# Test: PBM binding z-score (relative to random genomic background probes); higher = stronger binding; sequences stand for … in GC…GCGATTGACAGCGTAGAATGAAGG
# Experimental: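 Protein-binding microarray (Agilent 4x180K custom design, double-stranded 60-nt probes: 5' GC cap, 34-nt variable region, 24-nt constant primer region; full probe sequence given). Purified or IVT nuclear receptor:RXRα heterodimers (3:1 NR:RXRα, mostly 270:90 nM) or homodimers were incubated for 1 h in PBS with 2% milk and no ligand, then detected with Alexa488 antibodies. Fluorescence from o1-orientation probes (~5 replicates averaged) was converted to z-scores against 500 random hg19 background probes. Variable regions are seed direct-repeat (DR0–DR5) sites, all their single-nucleotide variants and half-site ablations.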
row,Sequence,PBM binding z-score
1,TTACCAAAGTGAAGGTCGTTGATCCCTCTGTAGA,0.954
2,TCTTGTAGATCAAAGGTTAAGAGAGCCGAAGCCT,1.29
3,CAAACTGGGTCACGAAAGGTCAAAGTCGAATGAC,6.96
4,TCTTGTATATCAAGCAGGTTAAGAAAGCCTGAGT,0.659
5,GCGACTGGGGAATCAGCAGGTTACCATAACTTAA,-0.497
6,TTACCTAGGTGAAAGGTCGTTGATGCACGCCTTG,2.75
7,CCAGACAGGTTAAAGGTAACTCAGTCTGGTACGC,1.62
8,CGTCAAAGTTCAACTATGGTAACGTAAAGCACGC,4.35
9,CGTCCAAGGTCAGAGATGTCAGTGAATGCCGAGT,3.64
10,ATACCAAGGTGATCGTGAGCTCGTTGATACTAAC,-0.0163
11,CCTAGCAGGCCAATCTGGGACACTCAAGGCTTGA,-0.61
12,CAAACTAGGTCAACGGAAGGTCAAAGTCCGCATG,5.56
13,CTGACTGGGGCAAGGTTACCATAACGCACAGCCA,0.261
14,CCTTACGGGTCACTCCAGGTTATAGAATCGGAGT,4.17
15,CCAGACACGTGAGAAGGTAACTCAGCCTCGATTA,-0.39
16,ATCGAAAGGTCGGGGTGAGTATAGAGAAAGGGAA,3.1
17,CCGACTGGGGCAGAAAAGTTACCATACCATCCGG,-0.576
18,TAGCCTAGGTCATTGGGTCAGTATAGTACGCATC,4.26
19,TTACCAATGTGAGCTGAGGTCGTTGATCCAACTC,1.78
20,ACTATTAGTAGACTTAGGGCAACCGATACGACGC,-0.00967

row,Sequence,PBM binding z-score
1,CATCAAAGTTCAACTAAGGTAACGTAAAGCACGC,4.98
2,GTACGAAGGTGAATAGGTCGTTGATGAGTAGGCG,0.73
3,ACAGACACGTGAGTGAAGGTAACTCAGCTGGACG,-0.481
4,TCTTGTAGATCAACAGGAGGTTAAGACAGATCGA,0.563
5,CCTACTAGGCCAAAGGTCATTGATTCCAATGCTC,5.12
6,CGTCCAAGGTCAGAGACGTCAGTGAATGCCGAGT,2.76
7,CCTACTGGCCCAAAGGTCATTGATTCCAATGCTC,4.28
8,CCATACAGGTGAGAAGGTAACTCAGCCTCGATTA,0.121
9,CGTCAAAGTTCAACTAAGGTAACGTAGAGCACGC,4.59
10,ATCTCTAGGTAAAGCTAGTTCAGTGAATGCAAAT,0.818
11,TAGCCTAGGTCATGGGCCAGTAAACCACGCGAAC,2.07
12,CGAACTAGGTCAAGGAAAGTGAATCTCCGCACGC,1.02
13,TCGAGGAGGTTACCAATGGGGCATTCAGCTTTCT,1.13
14,GATACAGGGTCAGCTAGAGGCCAGAGAATGGAAA,3.42
15,CGAACTAGGTCATTGACAGGACAGTGTATAGTAA,2.05
16,GTACCAATGTGAATAGGTCGTTGATGAGTAGGCG,-0.000523
17,CCGACTGGGCCATCAGGTCATTGATATCAACGTT,1.63
18,ATACTAAGGTGATCGTGAGGTCGTTGATACTAAC,3.72
19,CCGACTGGGGCAGAAAGGTTACGATACCATCCGG,1.2
20,ACAGACAGGGGATGAAGGTAACTCAGGCTATCAT,0.0836
